Results from the supplement of paper PMC4371806.
The full ranking holds about 2,300 compounds; the median of “plate-normalized OD600 growth (mean of duplicates)” is about 0.29, and the lowest 2% start at about 0.22. Many of the other results were omitted from the sample, so the lowest values are more common in it than they were.

System: Escherichia coli BW25113
Assay: plate-normalized OD600 growth (mean of duplicates) (OD600 (normalized)); higher = more growth (less inhibition)
Conditions: 10 µM
Procedure: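 E. coli BW25113 in LB (100 µl, 96-well, no shaking) was exposed to 10 µM of each compound from a ~30,000-member library and grown at 37°C for 24 h or 15°C for 48 h, in duplicate. Growth was read as OD600 and the duplicate ODs were normalized across screening plates to correct plate-to-plate variation. Hits were >3σ below the mean OD600 at 15°C and <2σ below the mean at 37°C.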

| Compound | plate-normalized OD600 growth (temperature: 15°C, 48 h) | plate-normalized OD600 growth (temperature: 37°C, 24 h) |
| --- | --- | --- |
| NC(N)=NC(N)=Nc1ccccc1C(F)(F)F | 0.243 | 0.604 |
| CSc1ccc(/C=C2\N=C(c3ccccc3)N(c3ccc(C(=O)Nc4ccc(Br)cc4)cc3)C2=O)cc1 | 0.257 | 0.649 |
| Cc1oc(-c2ccccc2)cc1C(=O)N1CCN(c2ccc([N+](=O)[O-])cc2)CC1 | 0.265 | 0.667 |
| COCc1cc(C)nc2sc(C(=O)OC)c(N)c12 | 0.243 | 0.626 |
| CC1(C)C2CCC1(C)C(N/C(=C(/C(Cl)=C(Cl)Cl)[N+](=O)[O-])n1nnc3ccccc31)C2 (stereo not given) | 0.253 | 0.629 |
| Nc1c(C(=O)c2ccc(Br)cc2)sc2nc(-c3cccs3)cc(C(F)(F)F)c12 | 0.142 | 0.578 |
| O=c1nc(-c2ccccc2)nc(-c2ccccc2)[nH]1 | 0.26 | 0.617 |
| CC(C)(C)n1ncc(N/N=C/c2ccc(Cl)cc2)c(Cl)c1=O | 0.238 | 0.605 |
| O=C(NCCSCc1ccco1)c1ccc(Cl)cc1 | 0.25 | 0.605 |
| N#CC1=C2N=C(N)c3c(sc4c3CCCC4)N2C2=C(C(=O)CCC2)C1c1cccnc1 (stereo not given) | 0.246 | 0.624 |
| O=C1CC(NCc2ccco2)C(=O)N1c1ccc(OC(F)(F)Cl)cc1 (stereo not given) | 0.268 | 0.642 |
| Cc1ccc(N(C)C(=S)Nc2ccc3nc[nH]c(=O)c3c2)cc1C | 0.237 | 0.625 |
| CC(Oc1ccccc1)C(=O)Nc1ccc(Cl)cc1 (stereo not given) | 0.222 | 0.64 |
| Cc1ccc(NC(=O)c2c3c(nc4ccccc24)CCCC3)cc1 | 0.239 | 0.614 |
| Cc1ccc(NC(=O)Nc2ccc(C)c(NC(=O)Nc3ccc(C)cc3)c2)cc1 | 0.242 | 0.578 |
| NC(N)=Nc1nc(-c2cc(Cl)sc2Cl)cs1 | 0.242 | 0.607 |
| CC1CCN(CCC(=O)Nc2ccc(Cl)cc2)CC1 | 0.261 | 0.643 |
| NC(=O)C1CCN(C(=O)c2ccco2)CC1 | 0.25 | 0.628 |
| CCOC(=O)C(=CNNC(=O)c1ccccc1-n1cccc1)C(=O)OCC | 0.213 | 0.618 |
| CCN(CC)c1ccc(NC(=O)c2c(F)cccc2F)c(N(CC)CC)n1 | 0.235 | 0.602 |

| Compound | plate-normalized OD600 growth (temperature: 15°C, 48 h) | plate-normalized OD600 growth (temperature: 37°C, 24 h) |
| --- | --- | --- |
| O/N=C\c1sccc1Oc1ccccc1 | 0.254 | 0.635 |
| Cc1ccc(C(=O)c2sc3nc(-c4cccs4)cc(C(F)(F)F)c3c2N)cc1 | 0.239 | 0.623 |
| COc1ccc(-c2cc(C(F)(F)F)n3nc(C(=O)NC(C)(C)C)c(Cl)c3n2)cc1OC | 0.245 | 0.619 |
| Clc1ccc2nc(N3CCOCC3)nc(-c3ccccc3)c2c1 | 0.251 | 0.61 |
| COc1ccc(/C=N/NC(=O)COc2ccc(Cl)cc2)cc1I | 0.257 | 0.62 |
| NS(=O)(=O)c1ccc(-n2ncc3ccccc3c2=O)cc1 | 0.214 | 0.646 |
| O=C(O)c1ccc(Br)c(NC(=O)C2C3C=CC(C3)C2C(=O)O)c1 (stereo not given) | 0.248 | 0.604 |
| O=c1[nH]nc(-c2ccc(N3CCN(CCO)CC3)c([N+](=O)[O-])c2)c2ccccc12 | 0.242 | 0.616 |
| CCOC(=O)c1ccc(-n2nnnc2C(c2ccc(Cl)cc2Cl)N2CCOCC2)cc1 (stereo not given) | 0.241 | 0.645 |
| C/C(=C\C(=O)Nc1ccc(F)cc1)Nc1ccc(F)cc1 | 0.253 | 0.613 |
| Cc1cc(C)c(C(=O)CSc2nc3ccccc3[nH]2)c(C)c1 | 0.213 | 0.626 |
| O=C(NC(=S)Nc1ccc(Cc2ccncc2)cc1)c1cccc2ccccc12 | 0.259 | 0.614 |
| CCc1nc(N)c(C#N)c(-c2ccccc2)c1C | 0.239 | 0.61 |
| CCCCOc1cc(C(=O)O)ccc1OC | 0.261 | 0.64 |
| COc1ccc(C2CC(=O)N2C2(C(=O)Nc3c(C)cccc3C)CCCCC2)cc1OC (stereo not given) | 0.24 | 0.605 |
| O=C(Nc1ccc(S(=O)(=O)Nc2cccc(Cl)c2Cl)cc1)C1COc2ccccc2O1 (stereo not given) | 0.262 | 0.62 |
| O=C(CC1(O)C(=O)C=C(c2ccccc2)N1N=C(c1ccccc1)c1ccccc1)c1ccccc1 (stereo not given) | 0.242 | 0.588 |
| CCOc1ccc(-n2nc3ccc(NC(=O)COc4ccccc4C)cc3n2)cc1 | 0.235 | 0.616 |
| COc1cc(NC(=S)N2CCN(c3ccccc3OC)CC2)c(OC)cc1Cl | 0.231 | 0.614 |
| COc1cc(OC)c(C2C(C#N)=C(N)Oc3n[nH]c(-c4cccnc4)c32)cc1OC (stereo not given) | 0.244 | 0.612 |

| Compound | plate-normalized OD600 growth (temperature: 15°C, 48 h) | plate-normalized OD600 growth (temperature: 37°C, 24 h) |
| --- | --- | --- |
| COc1ccc(Cc2nnc(-c3ccc(-c4cccs4)s3)o2)cc1 | 0.258 | 0.615 |
| Cc1onc(-c2ccccc2Cl)c1C(=O)Nc1ccc(S(=O)(=O)Nc2nccs2)cc1 | 0.246 | 0.614 |
| CCc1c(C)nc2cc(-c3ccc(Cl)cc3)[nH]n2c1=O | 0.214 | 0.632 |
| Cc1cc(NC(=NS(=O)(=O)c2ccc(Br)cc2)c2ccccc2)c(Cl)c(C)c1O | 0.214 | 0.634 |
| O=C(COc1ccc(C(F)(F)F)cc1[N+](=O)[O-])Nc1cccc(C(F)(F)F)c1 | 0.264 | 0.633 |
| O=C(/C=C/c1cccs1)C(C(=O)c1ccccc1)=C1SCCCCS1 | 0.244 | 0.615 |
| Cc1c(Br)sc2ccc(Cl)cc12 | 0.247 | 0.612 |
| CCOC(=O)C(=CNNS(=O)(=O)c1cc(C(F)(F)F)cc(C(F)(F)F)c1)C(=O)OCC | 0.246 | 0.602 |
| Cc1cc(=O)oc2n[nH]c(-c3ccccc3)c12 | 0.258 | 0.64 |
| Cc1cc(C)c2nc3s/c(=C\c4ccccc4C(F)(F)F)c(=O)n3c2c1 | 0.249 | 0.593 |
| COc1ccccc1N=C(N)SCc1ccccc1 | 0.236 | 0.606 |
| C=CCn1c2ccccc2c2nnc(SCC(=O)Nc3ncccn3)nc21 | 0.245 | 0.599 |
| O=C1CCc2cccc3cccc1c23 | 0.235 | 0.604 |
| O=C(CNC(=O)C(c1ccccc1)c1ccccc1)N/N=C/c1cc(Br)ccc1O | 0.237 | 0.617 |
| CCN=C(NCC)SC1CC(=O)N(c2ccc(C(=O)O)cc2)C1=O (stereo not given) | 0.246 | 0.617 |
| Cc1ccccc1OCC(=O)Nc1cccc(N2C(=O)c3ccccc3C2=O)c1 | 0.235 | 0.661 |
| O=[N+]([O-])c1ccc2c(c1)S(=O)(=O)N=C2Nc1cc(Cl)ccc1Cl | 0.251 | 0.626 |
| Cc1ccc(NC(=O)CCN2CCN(c3ccccc3)CC2)cc1 | 0.26 | 0.612 |
| COc1ccc(C(=O)N2CCN(c3c(C)cccc3C)CC2)cc1OC | 0.257 | 0.622 |
| CS/C(N)=N\N=C/c1c(F)cccc1Cl | 0.258 | 0.652 |
